This passage reports Potency, activity change, negative = cytotoxicity and activity, negative = inhibition results from PubChem BioAssay (Tox21).

“And” between values parts separate entries of the source, which are not always exact repeats. Identical values can stand only once. Inconclusive results are not listed. Entries that show only a call come without a potency. The source made the active and inactive calls. Calls come from the whole dose curve; as a rule, active = well fitted curve in the direction sought with a large enough effect in the repeat runs; inconclusive = weak or mixed curves; inactive = no such curve, though single readings can be large; an effect the other way counts as inactive or inconclusive.
Potency is the fitted concentration of half-maximal effect.

The first assay can be described thus: qHTS assay to identify small molecule antagonists of the retinoid acid receptor (RAR) signaling pathway - cell viability counter screen (AID 1159551). Note: nearly all actives have a fitted effect of over 35% in size. The note with it: C3RL4 cells viability, ATP luminescence (CellTiter-Glo), 6 h; series mostly up to 92.4 µM. The essentials:
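Cytotoxicity counter screen in C3RL4 cells: 6 h compound exposure with 1 uM retinol (final), viability from cellular ATP by luminescence.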
A general note: qHTS replaces the single test concentration by a dilution series.
In the case of `NC(=O)c1ccccc1N`, the Potency result was “inactive”.

As for `Clc1ccc(C(c2ccccc2Cl)C(Cl)Cl)cc1` (configuration not stated), the Potency result is “inactive”.

Regarding `CC(C)c1ccccc1N`, the Potency entry was “inactive”.

As to `COC(=O)[C@]1(C)CCC[C@@]2(C)[C@H]1CC=C1C=C(C(C)C)CC[C@@H]12`, the Potency entry was “inactive”.

For `Cn1cnc2ncnc(N)c21`, the Potency result was “inactive”.

Take `CC1(C)COCN1`: the Potency entry is “inactive”.

As to `CCCCCCCOC(=O)c1ccc(O)cc1`, the Potency entry was “inactive”.

Regarding `O=C(Nc1ccc(Cl)cc1)Nc1ccc(Cl)c(C(F)(F)F)c1`, the Potency is 29.8 µM (active).

Turning to `Cc1ccc2ccc3cccc4ccc1c2c34`, the Potency result was “inactive”.

Consider `CCCCCCOc1ccc(O)cc1`, for which the Potency result is “inactive”.

`CCN=c1cc2oc3cc(NCC)c(C)cc3c(-c3ccccc3C(=O)OCC)c-2cc1C`: the Potency was 60.9 µM (active) and 48.6 µM (active).

On to `CN(C)c1ccc(N=Nc2ccccc2C(=O)O)cc1`, for which the Potency entry was “inactive”.

In the case of `O=C[C@H](O)[C@H](O)[C@H](O)CO`, the Potency entry was “inactive”.

Regarding `Cn1cccc1`, the Potency entry is “inactive”.

`Cc1c(C)n(Cc2ccccc2)c2ccc(C(=O)OCCN(C)C)cc12`: the Potency result is “inactive”.

Regarding `CN1CCN(C2Cc3ccccc3Sc3ccc(Cl)cc32)CC1` (configuration not stated), the Potency result is “inactive”.

On to `Cc1nc(Nc2ncc(C(=O)Nc3c(C)cccc3Cl)s2)cc(N2CCN(CCO)CC2)n1`, for which the Potency result was “inactive”.

As for `CCCC(C)CCC(C)=O` (configuration not stated), the Potency entry was “inactive”.

Consider `O=c1cccc[nH]1`, for which the Potency result was “inactive”.

`CC(C)(c1cc(Br)c(O)c(Br)c1)c1cc(Br)c(O)c(Br)c1`: the Potency result is “inactive”.

For the compound `NCCCCCCNCCCCCCN`, the Potency entry is “inactive”.

On to `C/C=C/C(=O)Oc1c(CCCCCC(C)C)cc([N+](=O)[O-])cc1[N+](=O)[O-]`, for which the Potency result was “inactive”.

As for `CC(C)c1cccc(C(C)C)c1N1C(=O)c2ccc(O)cc2C1=O`, the Potency was 61.1 µM (active).

For the compound `CCCCCCCCCCCCCCCC`, the Potency entry was “inactive”.

For the compound `CCOC(=O)CN`, the Potency result was “inactive”.

As for `C[C@@H]1CC[C@H]2C(C)(C)[C@H]3C[C@@]12CC[C@@]3(C)O`, the Potency result is “inactive”.

As for `CCN1CCN(c2cc(-c3ccc(F)cc3)c3c(n2)CCCCCC3)CC1`, the activity change, negative = cytotoxicity is 0.574% [at 19 µM] (inactive).

For `Cc1ccc(O)cn1`, the Potency entry was “inactive”.

On to `COc1ccc(-n2nc(CCC(=O)N(C)O)cc2-c2ccc(Cl)cc2)cc1`, for which the Potency result was “inactive”.

For `C[Si](C)(C)Cl`, the Potency result was “inactive”.

`CCCC(CC)CCCCCCCN` (configuration not stated): the Potency result is “inactive”.

Turning to `CN(C)c1ccc(N=NS(=O)(=O)O)cc1`, the Potency entry is “inactive”.

In the case of `CS(C)(=O)=O`, the Potency result is “inactive”.

For `Cc1ccc(-n2[nH]c(C)c(N=Nc3cccc(-c4cccc(C(=O)O)c4)c3O)c2=O)cc1C`, the Potency entry is “inactive”.

As to `CCC1(c2cnc[nH]2)Cc2ccccc2C1`, the Potency entry is “inactive”.

With `Cc1ccc(CCn2c3c(c4cc(Cl)ccc42)CN(C)CC3)cn1`, the Potency entry was “inactive”.

Another assay is described as follows: qHTS assay to identify small molecule antagonists of the retinoic acid receptor (RAR) signaling pathway (AID 1159552; note: nearly all actives have a fitted effect of over 50% in size). To be noted: C3RL4 RARE luciferase reporter, retinol-stimulated, 6 h; series mostly up to 92.4 µM. Summed up: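 Using a RARE-driven luciferase construct in C3RL4 cells, retinol at 1 uM final provided the agonist stimulus while compounds were co-applied. After 6 hours at 37 C, luminescence was recorded to flag inhibitors of retinol signaling.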
On to `NC(=O)c1ccccc1N`, for which the Potency entry is “inactive”.

Regarding `Clc1ccc(C(c2ccccc2Cl)C(Cl)Cl)cc1` (configuration not stated), the Potency was 54.5 µM (active).

`CC(C)c1ccccc1N`: the Potency entry is “inactive”.

With `COC(=O)[C@]1(C)CCC[C@@]2(C)[C@H]1CC=C1C=C(C(C)C)CC[C@@H]12`, the Potency result is “inactive”.

In the case of `Cn1cnc2ncnc(N)c21`, the Potency entry was “inactive”.

On to `CC1(C)COCN1`, for which the Potency entry was “inactive”.

For the compound `CCCCCCCOC(=O)c1ccc(O)cc1`, the Potency result is “inactive”.

On to `O=C(Nc1ccc(Cl)cc1)Nc1ccc(Cl)c(C(F)(F)F)c1`, for which the Potency was 23.7 µM (active).

In the case of `Cc1ccc2ccc3cccc4ccc1c2c34`, the Potency entry was “inactive”.

Consider `CCCCCCOc1ccc(O)cc1`, for which the Potency result was “inactive”.

`CCN=c1cc2oc3cc(NCC)c(C)cc3c(-c3ccccc3C(=O)OCC)c-2cc1C`: the Potency was 24.2 µM (active) and 24.3 µM (active).

As for `CN(C)c1ccc(N=Nc2ccccc2C(=O)O)cc1`, the Potency entry was “inactive”.

As to `O=C[C@H](O)[C@H](O)[C@H](O)CO`, the Potency entry is “inactive”.

As to `Cn1cccc1`, the Potency result is “inactive”.

On to `Cc1c(C)n(Cc2ccccc2)c2ccc(C(=O)OCCN(C)C)cc12`, for which the Potency result was “inactive”.

With `CN1CCN(C2Cc3ccccc3Sc3ccc(Cl)cc32)CC1` (configuration not stated), the Potency is 29.8 µM (active).

With `Cc1nc(Nc2ncc(C(=O)Nc3c(C)cccc3Cl)s2)cc(N2CCN(CCO)CC2)n1`, the Potency was 16.8 µM (active).

As to `CCCC(C)CCC(C)=O` (configuration not stated), the Potency result was “inactive”.

For the compound `O=c1cccc[nH]1`, the Potency entry is “inactive”.

For `CC(C)(c1cc(Br)c(O)c(Br)c1)c1cc(Br)c(O)c(Br)c1`, the Potency result is “inactive”.

For the compound `NCCCCCCNCCCCCCN`, the Potency result was “inactive”.

`C/C=C/C(=O)Oc1c(CCCCCC(C)C)cc([N+](=O)[O-])cc1[N+](=O)[O-]`: the Potency is 17.2 µM (active).

As to `CC(C)c1cccc(C(C)C)c1N1C(=O)c2ccc(O)cc2C1=O`, the Potency is 24.3 µM (active).

Take `CCCCCCCCCCCCCCCC`: the Potency entry is “inactive”.

For the compound `CCOC(=O)CN`, the Potency result was “inactive”.

On to `C[C@@H]1CC[C@H]2C(C)(C)[C@H]3C[C@@]12CC[C@@]3(C)O`, for which the Potency entry was “inactive”.

`CCN1CCN(c2cc(-c3ccc(F)cc3)c3c(n2)CCCCCC3)CC1`: the activity, negative = inhibition is 9.21% [at 19 µM] (inactive).

`Cc1ccc(O)cn1`: the Potency entry is “inactive”.

As to `COc1ccc(-n2nc(CCC(=O)N(C)O)cc2-c2ccc(Cl)cc2)cc1`, the Potency entry is “inactive”.

For the compound `C[Si](C)(C)Cl`, the Potency entry was “inactive”.

As for `CCCC(CC)CCCCCCCN` (configuration not stated), the Potency entry is “inactive”.

As to `CN(C)c1ccc(N=NS(=O)(=O)O)cc1`, the Potency entry was “inactive”.

For `CS(C)(=O)=O`, the Potency entry was “inactive”.

Regarding `Cc1ccc(-n2[nH]c(C)c(N=Nc3cccc(-c4cccc(C(=O)O)c4)c3O)c2=O)cc1C`, the Potency result was “inactive”.

Consider `CCC1(c2cnc[nH]2)Cc2ccccc2C1`, for which the Potency result is “inactive”.

With `Cc1ccc(CCn2c3c(c4cc(Cl)ccc42)CN(C)CC3)cn1`, the Potency entry was “inactive”.
